Measured values: the supplement of paper PMC10681739

These sequences were tested against T1, ETS1 (UniProt P14921) (assay: ETS1 binding intensity (PBM fluorescence), ETS1 alone (arbitrary fluorescence units); higher = stronger binding). Settings: ETS1 concentration 1 nM; RUNX1 concentration 0 nM.
T1 sequence: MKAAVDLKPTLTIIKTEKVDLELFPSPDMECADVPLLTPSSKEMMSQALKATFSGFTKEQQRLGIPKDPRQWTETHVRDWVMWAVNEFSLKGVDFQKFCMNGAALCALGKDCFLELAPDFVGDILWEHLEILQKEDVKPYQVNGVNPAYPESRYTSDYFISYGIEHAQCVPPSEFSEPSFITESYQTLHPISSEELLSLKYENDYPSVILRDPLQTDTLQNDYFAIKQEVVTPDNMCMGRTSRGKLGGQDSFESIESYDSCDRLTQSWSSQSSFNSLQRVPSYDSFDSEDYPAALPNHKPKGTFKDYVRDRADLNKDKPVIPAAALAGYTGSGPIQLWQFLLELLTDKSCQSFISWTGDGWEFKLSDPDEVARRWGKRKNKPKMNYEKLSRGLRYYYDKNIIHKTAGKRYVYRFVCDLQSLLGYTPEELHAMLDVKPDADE

First: AGCGGCCTGGGAGGAGGATGTGGTTACGTGGAGACC
Second: GGGGAACGGAAGCTGCTGTCGTTACTGGCGGTTGTA
The ETS1 binding intensity of the first is lower: 1120 for the first, 1510 for the second.

First: GACTCTTCCGGCCCAGAGCTTTCGGAGTGCGGTTGC
Second: GGACCGGAAGTAGGTTTCTACCCGACCGCATTTTAC
The ETS1 binding intensity of the first is lower: 399 for the first, 12100 for the second.

Compared with TGTCCGCACCCCACTTCCGCCCCGCAGAGGGCAACG, CCATTTCCGCGCACGTCTGCAGATGCGGTAGTCGAT is lower in ETS1 binding intensity: 2960 for the first, 413 for the second.

Going from TTGTCGGGTATGGGATGTGGGCAGAGAGTATGATGG to AGATCAACTTCCACATCCGGTGGTAACAGGGCCCTA, the ETS1 binding intensity rises from 604 to 5380.

Compared with AAAGAGGAAATCACATACCCGAAAACCACATGCACA, CCCGGAAACTCAACTGCCCACTGCTGCGGCCGCCAT is higher in ETS1 binding intensity: 513 for the first, 599 for the second.

First: AGAAAAGGAAATGGTGGGCTGCACACCACAGCTCAC
Second: ACTCCCTAGAGCAGGAAGCCTGTGGTTTGTAATTGG
The ETS1 binding intensity of the first is lower: 477 for the first, 1140 for the second.

Going from AGACGGTAGGCCAGGAAACCGCAGGCCCCTGCCGGG to TCCCACATCCTGTGCTCGTGCAGTGGTTAGGCTCAA, the ETS1 binding intensity falls from 925 to 562.

Compared with CCGTACTTCCGCTTTACTCAGATTTTGGACCGCGGG, AATGCCGGATATTGGTTCTGGTAAGCCACAAAAAAG is lower in ETS1 binding intensity: 1810 for the first, 1720 for the second.

First: GCACGCCATCGAGGAAGTGGGTTTACTGTGTATTTC
Second: TGCATGTGCAGCAGAGGAAACCACAAGTTATTCCCT
The ETS1 binding intensity of the first is higher: 916 for the first, 557 for the second.

Going from GGGATCTACTTCCTCTCTCGGCCGCGGCCGCAGCAC to AAGGCGGAGGAAGGGAAAATTGTGGTTGGGCAGAGG, the ETS1 binding intensity falls from 790 to 511.

For CCCCTCTCTCCCACTTCCTGTGGTCTCAGTCTTTGT, the ETS1 binding intensity was 3360.
